Among the data in PubChem BioAssay are z-score and composite z-score values, retold here.

The nature of experiment [1]: resazurin metabolic signal in HepG2 cells – cell-based, resazurin fluorescence, 24 h, PK04 Diversity Set, profiling panel (AID 1172). Further: test concentration not given here. The following applies: HepG2 viability, higher = more signal. A general note: Resazurin is reduced to fluorescent resorufin, in cell work by metabolically active cells.
The nature of experiment [2]: budding yeast growth changes without added modifier – OD600, strain BY4716, 24 h, basal condition, primary screen (AID 1173). The following applies: S. cerevisiae BY4716 growth, OD600, 24 h; higher = more signal, called active from +8 up or from −8 down.
A short description of experiment [3]: viability profiling in MM1S myeloma cells – cell-based, resazurin fluorescence, basal, 24 h, PK04 Diversity Set, profiling panel (AID 1174).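 Further: MM1S multiple myeloma cell line; test concentration not given here.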 The following applies: higher = more signal, called active from +8 up or from −8 down.
Experiment [4] has as its target Dihydroorotate dehydrogenase (quinone), mitochondrial (Plasmodium falciparum (isolate 3D7)) (UniProt Q08210). Briefly: inhibition of P. falciparum DHODH – biochemical, C-terminal His tag, absorbance 600 nm, primary screen (AID 1175).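 Further: recombinant parasite enzyme with a five histidine tag at its C terminus; test concentration not given here.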 The following applies: PfDHODH enzyme, DCIP absorbance 600 nm; higher = more signal, called active from +8 up or from −8 down.
Experiment [5] can be described thus: inhibition of PAO1 biofilm formation – strain PAO1, LB-PBS medium, absorbance 600 nm, primary screen (AID 1176). Further: test concentration not given here. The following applies: P. aeruginosa PAO1 growth/biofilm, A600, 12 h; higher = more signal.
Experiment [6] is described as follows: growth modulation of vineyard yeast isolate – strain RM11-1a, OD600, basal, 24 h, primary screen (AID 1177).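 Further: cultures grown under basal conditions with no added stressor; test concentration not given here.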 The following applies: S. cerevisiae RM11-1a growth, OD600, 24 h; higher = more signal, called active from +8 up or from −8 down.
A short description of experiment [7]: growth of efflux-deficient E. coli DRC39 – strain DRC39, OD650, 24 h, E. coli filamentation inducers, primary screen (AID 1178).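 Further: growth measured as culture turbidity by optical density at 650 nm; test concentration not given here.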 The following applies: E. coli DRC39 acrAB, higher = more signal, called active from +8 up or from −8 down.
Experiment [8] in a line: growth of efflux-deficient E. coli DRC39 – strain DRC39, OD650, 48 h, E. coli filamentation inducers, primary screen (AID 1179).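 Further: screen aims at cell division blockers that make cells filament.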 The following applies: E. coli DRC39 delta-acrAB growth, higher = more signal, called active from +8 up or from −8 down.
A short description of experiment [9]: viability profiling in RPMI8226 myeloma cells – cell-based, resazurin fluorescence, basal, 24 h, PK04 Diversity Set, profiling panel (AID 1180).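 Further: RPMI8826 multiple myeloma cell line at 5000 cells per well; test concentration not given here.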 The following applies: higher = more signal.
In experiment [10] the target is E3 ubiquitin-protein ligase XIAP (Homo sapiens) (UniProt P98170). The experiment can be described thus: small molecules binding XIAP protein – biophysical, small-molecule microarray, fluorescence 635 nm, primary screen (AID 1181).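 Further: score merges 667 nm emission and signal to noise over triplicate slides.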 The following applies: higher = more signal.

Structures are written as SMILES. Activity calls are given as the source filed them. Unless noted, how the calls were made is not given here.

Chain of Dihydroorotate dehydrogenase (quinone), mitochondrial (Plasmodium falciparum (isolate 3D7)) (Q08210 whole entry, looked up): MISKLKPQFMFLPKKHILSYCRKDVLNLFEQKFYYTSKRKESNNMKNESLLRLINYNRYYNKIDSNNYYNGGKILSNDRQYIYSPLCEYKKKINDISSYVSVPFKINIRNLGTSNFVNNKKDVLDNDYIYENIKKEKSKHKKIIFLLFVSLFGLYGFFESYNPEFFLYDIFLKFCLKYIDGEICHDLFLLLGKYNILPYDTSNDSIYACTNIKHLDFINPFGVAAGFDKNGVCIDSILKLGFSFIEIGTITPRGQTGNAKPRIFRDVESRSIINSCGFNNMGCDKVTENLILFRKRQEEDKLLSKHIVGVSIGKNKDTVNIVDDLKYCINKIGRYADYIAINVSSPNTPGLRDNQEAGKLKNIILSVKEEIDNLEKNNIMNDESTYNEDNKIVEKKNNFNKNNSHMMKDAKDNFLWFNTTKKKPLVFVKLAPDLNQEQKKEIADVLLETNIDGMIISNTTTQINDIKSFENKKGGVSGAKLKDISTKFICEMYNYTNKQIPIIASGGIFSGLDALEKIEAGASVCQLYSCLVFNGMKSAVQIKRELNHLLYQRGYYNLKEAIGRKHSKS
Chain of E3 ubiquitin-protein ligase XIAP (Homo sapiens) (P98170 whole entry, looked up): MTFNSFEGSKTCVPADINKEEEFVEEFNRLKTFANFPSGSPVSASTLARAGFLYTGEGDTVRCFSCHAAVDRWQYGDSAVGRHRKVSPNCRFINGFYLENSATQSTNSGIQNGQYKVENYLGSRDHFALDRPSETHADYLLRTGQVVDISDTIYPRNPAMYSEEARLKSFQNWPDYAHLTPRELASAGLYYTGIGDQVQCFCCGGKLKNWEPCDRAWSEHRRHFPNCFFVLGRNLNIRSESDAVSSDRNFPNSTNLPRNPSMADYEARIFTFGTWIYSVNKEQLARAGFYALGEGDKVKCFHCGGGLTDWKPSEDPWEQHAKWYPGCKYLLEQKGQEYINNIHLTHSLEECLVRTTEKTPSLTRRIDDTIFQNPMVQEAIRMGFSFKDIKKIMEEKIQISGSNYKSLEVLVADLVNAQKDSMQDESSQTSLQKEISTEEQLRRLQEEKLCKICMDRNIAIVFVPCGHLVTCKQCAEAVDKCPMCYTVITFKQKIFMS

On to `COCCn1c(C(=O)N2CCCC2)cc2c1C[C@H]1CN(C(=O)c3ccccc3)[C@@](Cc3ccccc3)(C(=O)OC)[C@@H]21`, for which the z-score in experiment [1] was -0.171; in [2], 0.859 (inactive); in [3], -0.738 (inactive); in experiment [5], 0.535 (inactive); in experiment [6] it was 1.41 (inactive); in [7] it was -0.16 (inactive). Further, the z-score in experiment [8] was -0.0447 (inactive); in experiment [9], -0.923. The composite z-score in experiment [4] was 0.132 (inactive); in [10], 0.369.

With `C=CC[C@@]1(C(=O)N(C)C)N=C(c2ccc(OCCCO)cc2)O[C@@H]1c1ccccc1`, the z-score is 0.879 in [1]; -2.54 (inactive) in [2]; -0.235 (inactive) in experiment [3]; 0.95 (inactive) in experiment [5]; -0.422 (inactive) in experiment [6]; -0.936 (inactive) in experiment [7]. Further, the figures for the z-score in experiment [8] and in experiment [9] were -0.649 (inactive) and 0.267, respectively. Moreover, the composite z-score in experiment [4] was 0.13 (inactive); in experiment [10] it was -0.33.

Take `CC(C)C[C@@H]1NC(=O)[C@H]2C[C@@H](C(=O)NCCCCCNC(=O)CS)[C@@H](c3ccc(O)cc3)N2C1=O`: the z-score in [1] is -2.15; in experiment [2], 0.131 (inactive); in experiment [3] it was -0.297 (inactive); in [5], 0.767 (inactive); in [6], 0.665 (inactive); in experiment [7] it was -0.117 (inactive). Moreover, the z-score in experiment [8] was -0.942 (inactive); in experiment [9] it was -0.57. Besides, the results for the composite z-score in experiment [4] and in experiment [10] were 0.204 (inactive) and -0.0577, respectively.

In the case of `[N-]=[N+]=NCc1ccccc1C[C@]1(C(=O)N2CCOCC2)N=C(c2ccc(OCCCO)cc2)O[C@H]1c1ccccc1CN=[N+]=[N-]`, the z-score is 0.133 in experiment [1]; 1.06 (inactive) in experiment [2]; -0.481 (inactive) in [3]; 0.948 (inactive) in experiment [5]; 2.39 (inactive) in [6]; 1.67 (inactive) in [7]. Moreover, the values for the z-score in experiment [8] and in [9] were 0.93 (inactive) and -1.11, respectively. The composite z-score in experiment [4] was 1.21 (inactive); in experiment [10] it was 0.411.

On to `COc1ccc(CCNC(=O)[C@@]2(Sc3ccc(C)cc3)CC(=O)N(Cc3cc(C(F)(F)F)cc(C(F)(F)F)c3)[C@@H]2c2ccc(CO)cc2)cc1`, for which the z-score in experiment [1] was -0.392; in experiment [2] it was -1.01 (inactive); in [3], -0.378 (inactive); in experiment [5], 0.112 (inactive); in [6], -0.83 (inactive); in experiment [7], 0.0664 (inactive). The z-score in experiment [8] is -0.331 (inactive); in experiment [9], -0.395. The composite z-score is -0.61 (inactive) in experiment [4] and 0.536 in experiment [10].

Regarding `CC(C)C[C@H]1NC(=O)[C@H](Cc2ccccc2)NC(=O)[C@@]23C(=O)N[C@@H](Cc4ccccc4)C2[C@H](C)[C@@]2(C)O[C@H]2C3/C=C/C/C=C\CNC1=O` (stereo not given in full), the z-score in [1] was -0.59; in [2] it was -0.396 (inactive); in [3] it was -0.263 (inactive); in experiment [5] it was 0.519 (inactive); in experiment [6], -0.711 (inactive); in experiment [7], -0.437 (inactive). In addition, the z-score was -0.231 (inactive) in experiment [8] and -0.0041 in experiment [9]. Besides, the composite z-score in experiment [4] is -0.228 (inactive); in experiment [10] it was -0.17.

For the compound `Cc1ccc(S[C@]2(C(=O)NCCN3CCOCC3)CC(=O)N(C3CCCCC3)[C@@H]2c2ccc(CO)cc2I)cc1`, the z-score is 1.5 in experiment [1]; -0.0113 (inactive) in [2]; 0.482 (inactive) in [3]; -0.447 (inactive) in experiment [5]; 1.27 (inactive) in [6]; 0.464 (inactive) in experiment [7]. Further, the values for the z-score in [8] and in experiment [9] were 0.677 (inactive) and -1.29, respectively. The composite z-score in experiment [4] is 0.88 (inactive); in experiment [10], -0.302.

In the case of `C=CCN1C(=O)[C@]2(O[C@H](CCn3cc([C@H](O)c4ccccc4)nn3)[C@@H]([Si](C)(C)c3ccc(OC)cc3)[C@@H]2C)c2cc(N3C(=O)c4cccc5cccc3c45)ccc21`, the z-score in experiment [1] was -1.1; in experiment [2] it was 0.0523 (inactive); in experiment [3], -2.78 (inactive); in [5], 1.69 (inactive); in [6], 0.88 (inactive); in experiment [7], 0.908 (inactive). The z-score in [8] was 0.591 (inactive); in experiment [9], -3.61. Moreover, the composite z-score is 0.739 (inactive) in experiment [4] and 0.0435 in [10].

With `COC(=O)[C@H](Cc1ccc(O)cc1)N1CC2=CCCC=C[C@@H]2[C@H]1[C@H](O)Cc1ccccc1`, the z-score in experiment [1] was 0.969; in experiment [2], -2.95 (inactive); in experiment [3] it was 0.658 (inactive); in experiment [5], 0.106 (inactive); in experiment [6], -0.889 (inactive); in experiment [7], 1.34 (inactive). Also, the values for the z-score in [8] and in experiment [9] were 1.34 (inactive) and 0.601, respectively. The composite z-score in experiment [4] is -0.574 (inactive); in experiment [10], -0.219.

Turning to `C=CC[C@]1(C(=O)NCCCOC)N=C(c2ccc(OCCCO)cc2)O[C@H]1c1ccccc1`, the z-score is 0.998 in experiment [1]; -0.96 (inactive) in experiment [2]; 0.619 (inactive) in experiment [3]; -0.661 (inactive) in experiment [5]; 0.0543 (inactive) in [6]; 0.178 (inactive) in experiment [7]. Also, the z-score in experiment [8] was 0.735 (inactive); in [9], 1.36. The composite z-score is -0.205 (inactive) in [4] and 0.102 in experiment [10].
